Test results as given in PubChem BioAssay (Tox21).
Records with an inconclusive call do not appear. Calls of active or inactive are those of the source. Unless noted, calls come from the whole dose curve; as a rule, active = well fitted curve in the direction sought with a large enough effect in the repeat runs; inconclusive = weak or mixed curves; inactive = no such curve, though single readings can be large; an effect the other way counts as inactive or inconclusive.

Target: Estrogen receptor (Homo sapiens) (UniProt P03372)
Experiment: qHTS assay to identify small molecule agonists of the estrogen receptor alpha (ER-alpha) signaling pathway (AID 743075; calls by dose curve;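 note: HEK293 GripTite cells with ER-alpha and UAS-driven beta-lactamase reporter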)
Conditions: HEK293 ER-alpha-UAS-bla, beta-lactamase FRET ratio, 18 h; series mostly up to 70.1 µM; activation: at the top concentration
% is set by controls: 0 for no effect and ±100 for the full control effect.

Estrogen receptor (Homo sapiens), sequence (P03372 whole entry, looked up): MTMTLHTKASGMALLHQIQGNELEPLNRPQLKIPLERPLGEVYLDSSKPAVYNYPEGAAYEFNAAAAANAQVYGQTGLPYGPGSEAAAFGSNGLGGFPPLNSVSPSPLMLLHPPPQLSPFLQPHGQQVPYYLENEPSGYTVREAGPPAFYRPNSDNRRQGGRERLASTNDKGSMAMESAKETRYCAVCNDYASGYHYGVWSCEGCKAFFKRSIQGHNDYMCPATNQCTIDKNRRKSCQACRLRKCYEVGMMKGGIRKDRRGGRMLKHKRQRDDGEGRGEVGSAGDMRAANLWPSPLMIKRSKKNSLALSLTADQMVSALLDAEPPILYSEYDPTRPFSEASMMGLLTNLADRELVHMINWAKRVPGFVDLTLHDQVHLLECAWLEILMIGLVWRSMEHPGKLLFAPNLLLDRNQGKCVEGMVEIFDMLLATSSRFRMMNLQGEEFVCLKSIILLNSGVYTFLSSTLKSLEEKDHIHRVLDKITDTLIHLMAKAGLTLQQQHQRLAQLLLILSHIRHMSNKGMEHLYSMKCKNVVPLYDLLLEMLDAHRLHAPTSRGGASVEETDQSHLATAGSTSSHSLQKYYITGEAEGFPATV

Compound	activation	Potency
O=C(Cl)c1cc(C(=O)Cl)cc(C(=O)Cl)c1	-2.78% (inactive)	
O=C1CCCCCCCCCCCC(=O)OCCO1	-4.96% (inactive)	
CN(Cc1ccc(C(C)(C)C)cc1)Cc1cccc2ccccc12		inactive
CCCCCCCCCCCCCCCCOS(=O)(=O)O	2.38% (inactive)	
O=S(c1cc(Cl)cc(Cl)c1O)c1cc(Cl)cc(Cl)c1O	-5.33% (inactive)	
C=CC(=O)OCCOCCOC(=O)C=C	-4.48% [at 79.1 µM] (inactive)	
Cc1oc(-c2ccccc2)nc1CCOc1cccc2c1ccn2CCC(=O)O	-1.38% (inactive)	
CCCCCCCCCCCCCCCCCCOS(=O)(=O)O	3.03% (inactive)	
Cc1cccc(C)c1OCC(=O)N[C@@H](Cc1ccccc1)[C@@H](O)C[C@H](Cc1ccccc1)NC(=O)[C@H](C(C)C)N1CCCNC1=O	-3.15% (inactive)	
COc1cc(Cl)ccc1Oc1ccc(Cl)cc1Cl	0.681% (inactive)	
C[N+]1(CC2COC(c3ccccc3)(C3CCCCC3)O2)CCCCC1 (configuration not stated)	-1.76% (inactive)	
O=C(CS)Nc1ccccc1	3.31% (inactive)	
C=C1C(=C/C=C2\CCC[C@]3(C)[C@@H]([C@H](C)/C=C/[C@@H](O)C4CC4)CC[C@@H]23)C[C@@H](O)C[C@@H]1O	-2.96% (inactive)	
CC[N+](C)(CC)CCOC(=O)C(O)(c1ccccc1)C1CCCCC1 (configuration not stated)	8.21% (inactive)	
CCCCC1=NC2(CCCC2)C(=O)N1Cc1ccc(-c2ccccc2-c2nn[nH]n2)cc1	-2.66% (inactive)	
O=C(O)c1ccc(-n2nc(-c3ccccc3O)nc2-c2ccccc2O)cc1	3.89% (inactive)	
O=C(Nc1ccc(S(=O)(=O)N2CCOCC2)cc1)c1cc(Cl)ccc1NS(=O)(=O)c1ccc(Cl)s1	-2.11% (inactive)	

Target: Estrogen receptor (Homo sapiens) (UniProt P03372)
Experiment: qHTS assay to identify small molecule agonists of the estrogen receptor alpha (ER-alpha) signaling pathway using the BG1 cell line (AID 743079); note: nearly all actives have a fitted effect of over 20% in size; note: potency is the fitted concentration of half-maximal effect
Conditions: BG1Luc4E2 cells, ERE-luciferase agonist, 22 h; series mostly up to 70.3 µM; activation: at the top concentration

Compound	activation	Potency
O=C(Cl)c1cc(C(=O)Cl)cc(C(=O)Cl)c1	-7.6% (inactive)	
O=C1CCCCCCCCCCCC(=O)OCCO1	-11.3% (inactive)	
CN(Cc1ccc(C(C)(C)C)cc1)Cc1cccc2ccccc12		inactive
CCCCCCCCCCCCCCCCOS(=O)(=O)O	-6.54% (inactive)	
O=S(c1cc(Cl)cc(Cl)c1O)c1cc(Cl)cc(Cl)c1O	-0.838% (inactive)	
C=CC(=O)OCCOCCOC(=O)C=C		6.14 µM (active)
Cc1oc(-c2ccccc2)nc1CCOc1cccc2c1ccn2CCC(=O)O	-4.53% (inactive)	
CCCCCCCCCCCCCCCCCCOS(=O)(=O)O	15.9% (inactive)	
Cc1cccc(C)c1OCC(=O)N[C@@H](Cc1ccccc1)[C@@H](O)C[C@H](Cc1ccccc1)NC(=O)[C@H](C(C)C)N1CCCNC1=O	-25.1% (inactive)	
COc1cc(Cl)ccc1Oc1ccc(Cl)cc1Cl	-10.6% (inactive)	
C[N+]1(CC2COC(c3ccccc3)(C3CCCCC3)O2)CCCCC1 (configuration not stated)	-21.1% (inactive)	
O=C(CS)Nc1ccccc1		21.1 µM (active)
C=C1C(=C/C=C2\CCC[C@]3(C)[C@@H]([C@H](C)/C=C/[C@@H](O)C4CC4)CC[C@@H]23)C[C@@H](O)C[C@@H]1O	-16.9% (inactive)	
CCCCC1=NC2(CCCC2)C(=O)N1Cc1ccc(-c2ccccc2-c2nn[nH]n2)cc1	1.68% (inactive)	
O=C(Nc1ccc(S(=O)(=O)N2CCOCC2)cc1)c1cc(Cl)ccc1NS(=O)(=O)c1ccc(Cl)s1	-10.5% (inactive)	

Test system: not listed separately
Experiment: qHTS assay to identify small molecule antagonists of the estrogen receptor alpha (ER-alpha) signaling pathway using the BG1 cell line (AID 743080; calls by dose curve;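 note: BG1 cells stimulated with 17beta-estradiol alongside compound; nearly all actives have a fitted effect of over 25% in size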; note: potency is the fitted concentration of half-maximal effect)
Conditions: BG1Luc4E2 ERE-luciferase antagonist mode, luminescence; series mostly up to 70.3 µM; activity change, negative = inhibition: at the top concentration
How it was run: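 Readout is ONE-Glo luminescence, taken 30 min at room temperature after reagent addition, preceded by a CellTiter-Fluor viability read; BG1-Luc-4E2 cells had received compound and 17beta-estradiol for 21.5 h at 37 C.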

Compound	activity change, negative = inhibition	Potency
O=C(Cl)c1cc(C(=O)Cl)cc(C(=O)Cl)c1	-17.7% (inactive)	
O=C1CCCCCCCCCCCC(=O)OCCO1	2.32% (inactive)	
CN(Cc1ccc(C(C)(C)C)cc1)Cc1cccc2ccccc12		inactive
CCCCCCCCCCCCCCCCOS(=O)(=O)O	-3.62% (inactive)	
O=S(c1cc(Cl)cc(Cl)c1O)c1cc(Cl)cc(Cl)c1O	-2.25% (inactive)	
Cc1oc(-c2ccccc2)nc1CCOc1cccc2c1ccn2CCC(=O)O	-15.3% (inactive)	
CCCCCCCCCCCCCCCCCCOS(=O)(=O)O	-5.36% (inactive)	
Cc1cccc(C)c1OCC(=O)N[C@@H](Cc1ccccc1)[C@@H](O)C[C@H](Cc1ccccc1)NC(=O)[C@H](C(C)C)N1CCCNC1=O	-23% (inactive)	
C[N+]1(CC2COC(c3ccccc3)(C3CCCCC3)O2)CCCCC1 (configuration not stated)	-15.4% (inactive)	
O=C(CS)Nc1ccccc1	2.22% (inactive)	
CC[N+](C)(CC)CCOC(=O)C(O)(c1ccccc1)C1CCCCC1 (configuration not stated)	2.31% (inactive)	
CCOC(=O)NCCOc1ccc(Oc2ccccc2)cc1		61.1 µM (active)
CCCCC1=NC2(CCCC2)C(=O)N1Cc1ccc(-c2ccccc2-c2nn[nH]n2)cc1	-19% (inactive)	
O=C(Nc1ccc(S(=O)(=O)N2CCOCC2)cc1)c1cc(Cl)ccc1NS(=O)(=O)c1ccc(Cl)s1	-1.29% (inactive)	

Test system: not listed separately
Experiment: qHTS assay to identify small molecule antagonists of the estrogen receptor alpha (ER-alpha) signaling pathway using the BG1 cell line - cell viability counter screen (AID 743081);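 note: compound given together with 17beta-estradiol as the ER stimulus; nearly all actives have a fitted effect of over 45% in size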; note: potency is the fitted concentration of half-maximal effect
Conditions: BG1Luc4E2 viability, CellTiter-Fluor, 22 h; series mostly up to 70.3 µM; activity change, negative = cytotoxicity: at the top concentration

Compound	activity change, negative = cytotoxicity	Potency
CC(C)=CCC/C(C)=C/CC/C(C)=C/CO	0.637% (inactive)	
O=C(Cl)c1cc(C(=O)Cl)cc(C(=O)Cl)c1	-3.79% (inactive)	
O=C1CCCCCCCCCCCC(=O)OCCO1	14.9% (inactive)	
CN(Cc1ccc(C(C)(C)C)cc1)Cc1cccc2ccccc12		inactive
Cc1cccc(C)c1NC(=O)CN(CC(=O)O)CC(=O)O	-5.16% (inactive)	
O=[N+]([O-])c1cccc(S(=O)(=O)O)c1	4.71% [at 95 µM] (inactive)	
CCCCCCCC/C=C\CCCCCCCC(=O)OCC	-0.0305% (inactive)	
CCCCCCCCCCCCCCCCOS(=O)(=O)O	-4.88% (inactive)	
O=S(c1cc(Cl)cc(Cl)c1O)c1cc(Cl)cc(Cl)c1O	0.0333% (inactive)	
CC(C)C[C@H]1C(=O)N2CCC[C@H]2[C@]2(O)O[C@](NC(=O)[C@@H]3C=C4c5cccc6[nH]c(Br)c(c56)C[C@H]4N(C)C3)(C(C)C)C(=O)N12		inactive
Cc1oc(-c2ccccc2)nc1CCOc1cccc2c1ccn2CCC(=O)O	-21% (inactive)	
C1CCCNCCC1	-8.72% (inactive)	
CCCCCCCCCCCCCCCCCCOS(=O)(=O)O	-1.62% (inactive)	
Nc1ccc(N)c2c1C(=O)c1ccccc1C2=O		24.3 µM (active)
COc1cc2nc(N3CCN(C(=O)C4COc5ccccc5O4)CC3)nc(N)c2cc1OC (configuration not stated)	-19% (inactive)	
OC(CN1CCC(Cc2ccc(F)cc2)CC1)c1ccc(Cl)cc1 (configuration not stated)	-18.7% (inactive)	

Compound	activity change, negative = cytotoxicity	Potency
Nc1ncn([C@H]2C[C@H](O)[C@@H](CO)O2)c(=O)n1	2.77% (inactive)	
CCC(C)(C)CC	1.85% [at 95 µM] (inactive)	
COc1cc(Cl)ccc1Oc1ccc(Cl)cc1Cl	-0.521% (inactive)	
COc1ccc(-c2nc3ccc(C4=NNC(=O)CC4C)cc3[nH]2)cc1 (configuration not stated)	-15.5% (inactive)	
C[N+]1(CC2COC(c3ccccc3)(C3CCCCC3)O2)CCCCC1 (configuration not stated)	-9.28% (inactive)	
C=C1C(=C/C=C2\CCC[C@]3(C)[C@@H]([C@H](C)/C=C/[C@@H](O)C4CC4)CC[C@@H]23)C[C@@H](O)C[C@@H]1O	-6.53% (inactive)	
CC[N+](C)(CC)CCOC(=O)C(O)(c1ccccc1)C1CCCCC1 (configuration not stated)	10.7% (inactive)	
CCOC(=O)NCCOc1ccc(Oc2ccccc2)cc1	-1.53% (inactive)	
O=[N+]([O-])c1ccc(NCCO)c(OCCO)c1		68.7 µM (active)
CCCCC1=NC2(CCCC2)C(=O)N1Cc1ccc(-c2ccccc2-c2nn[nH]n2)cc1	-10.6% (inactive)	
CC(C)OC(=O)C(C)N(C(=O)c1ccccc1)c1ccc(F)c(Cl)c1 (configuration not stated)	-6.51% (inactive)	
Clc1ccc(Cn2c(CN3CCCC3)nc3ccccc32)cc1	0.593% [at 32.5 µM] (inactive)	
O=C(O)c1ccc(-n2nc(-c3ccccc3O)nc2-c2ccccc2O)cc1	2.84% (inactive)	
Cc1cccc(Nc2ccccc2)c1	7.78% (inactive)	
O=C(Nc1ccc(S(=O)(=O)N2CCOCC2)cc1)c1cc(Cl)ccc1NS(=O)(=O)c1ccc(Cl)s1	-18.6% (inactive)	
